APE1 inh – APE1 (human) endonuclease inhibition; recombinant APE1, TAMRA/BHQ-2 abasic DNA cleavage fluorescence; hit rate 0.35% among 350,000; Potency, µM (top dose mostly 65.8 µM), for inactives: at the top dose activity change, negative = inhibition, actives largely listed as inhibitors; P27695;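 further: plate controls were vehicle for no effect and reference inhibitor for full effect; nearly all actives have a fitted effect of over 55% in size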
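Kinetic fluorescence read (525 ex/598 em nm, three reads 60 s apart) of AP-site incision; signal = third minus first read. Enzyme 0.75 nM, dual-labelled THF duplex 50 nM, compound preincubation 15 min RT.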
POLH inh – blocks human DNA polymerase eta activity; Q9Y253; recombinant Pol eta, fluorescent DNA replication assay; Potency, µM (highest dose often 114 µM), for the others: at the highest dose activity change, negative = inhibition, actives largely listed as inhibitors; hit rate 1.2% among 390,000; AID 588591; further: on the % scale 0 is the no-effect control and ±100 the full control effect
Target sequence (Q9Y253 whole entry, looked up): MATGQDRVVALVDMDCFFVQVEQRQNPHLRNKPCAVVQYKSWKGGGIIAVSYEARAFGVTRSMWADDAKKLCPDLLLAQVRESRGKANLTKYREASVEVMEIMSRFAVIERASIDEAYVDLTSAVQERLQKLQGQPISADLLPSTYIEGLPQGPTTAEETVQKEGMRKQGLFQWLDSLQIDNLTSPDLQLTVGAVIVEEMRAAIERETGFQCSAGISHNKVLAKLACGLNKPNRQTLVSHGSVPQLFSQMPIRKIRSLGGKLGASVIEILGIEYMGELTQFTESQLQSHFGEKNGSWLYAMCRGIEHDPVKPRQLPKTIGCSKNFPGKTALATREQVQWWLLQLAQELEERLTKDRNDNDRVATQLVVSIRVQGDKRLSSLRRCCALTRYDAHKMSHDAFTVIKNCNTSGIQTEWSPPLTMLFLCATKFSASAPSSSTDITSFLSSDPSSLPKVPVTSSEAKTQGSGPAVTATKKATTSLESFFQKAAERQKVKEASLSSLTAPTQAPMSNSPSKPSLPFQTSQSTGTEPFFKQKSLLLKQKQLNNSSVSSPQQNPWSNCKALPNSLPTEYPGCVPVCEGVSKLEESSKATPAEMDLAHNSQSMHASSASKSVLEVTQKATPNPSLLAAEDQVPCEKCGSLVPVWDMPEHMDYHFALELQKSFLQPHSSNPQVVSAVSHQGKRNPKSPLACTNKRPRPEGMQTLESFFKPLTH
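Pol eta at 10 nM preincubated with compounds 15 min at room temperature; reaction started with fluorescent substrate (50 nM final) and read kinetically at 0 and 10 min.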
GLS inh – blocks human kidney-isoform glutaminase activity | Potency, µM (series often up to 45.5 µM), for the others: at the top dose activity change, negative = inhibition, hits mostly inhibitors | hit rate 0.21% among 410,000 | O94925 | GLS enzymatic activity, qHTS titration; further: on the % scale 0 is the no-effect control and ±100 the full control effect
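Read-out is an Amplex red fluorescence increase coupled through glutamate oxidase and HRP, measured before and after 30 min room-temperature incubation. hKGA is in 45 mM KH2PO4 (pH 8.2) with 0.02% Tween-20; glutamine added as 1mM solution.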
POLI inh – DNA polymerase iota (human) inhibition; Q9UNA4; Pol iota fluorescent replication assay, 10 min; Potency, µM (titrated, usually from 115 µM), for inactives: top-dose activity, negative = inhibition, hits mostly inhibitors; hit rate 1% among 390,000; AID 588590
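Pol iota at 10 nM preincubated 15 min with compounds at room temperature; reaction started with fluorescent substrate, 50 nM final. Fluorescence read kinetically at 0 and 10 min; buffer-only wells as negative control.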
Pol kappa inh – blocks human DNA polymerase kappa activity | Q9UBT6 | Potency, µM (titrated, usually from 107 µM), for the others: at the highest dose activity, negative = inhibition, hits mostly inhibitors | purified Pol kappa, fluorescent DNA synthesis assay, 10 min | hit rate 0.53% among 400,000; further: on the % scale 0 is the no-effect control and ±100 the full control effect
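Enzyme at 10 nM met test compounds for 15 min at room temperature. Substrate addition (50 nM final) began the reaction, which was monitored by fluorescence at 0 and 10 min.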
Pol beta inh – inhibitors of human DNA polymerase beta | P06746 | Pol beta primer extension/strand displacement, fluorescence kinetic | Potency, µM (doses to about 114 µM), for inactives: at the top dose activity change, negative = inhibition, most hits filed as inhibitors | hit rate 1.3% among 340,000 | AID 485314; further: on the % scale 0 is the no-effect control and ±100 the full control effect
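Values derive from four-parameter Hill fits of normalized kinetic data: reads at 0 and 10 min following addition of 50 nM substrate to 10 nM Pol beta preincubated 15 min with compound.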
* hit, by the source's call; ? = inconclusive; / = not tested or not shown; ! = not active in a repeat; [ ] = another dose, or the depositor's remark. The list is not random: actives were taken first. Their share in the collection is about 2.4%. The call rests on the fitted dose curve; in most records, active means well fitted curve in the direction sought with a large enough effect; inconclusive means small, poorly fitted or top-dose-only effect, or another doubt; inactive means no such curve, though single readings can be large; an effect the other way counts as inactive or inconclusive. Potency means the concentration at half of the fitted maximal effect.

SMILES	APE1 inh	POLH inh	GLS inh	POLI inh	Pol kappa inh	Pol beta inh
O=C(O)c1cc(Cl)c2c(c1)OCO2	?	22µM*	20µM*	?	-39%	?
O=C1C=C(O)c2cccc3cccc1c23	18%	-1%	0%	13%	-6%	-8%
C/C(=N\Nc1ccc(Cl)c(C(=O)O)c1)c1cc2ccccc2o1	2%	-20%	10µM*	99%	-3%	16%
Cc1cc(C(=O)CSc2nnc(-c3ccncc3)n2-c2ccccc2)c(C)n1C	-5%	?	-6%	18µM*	-24%	45µM*
O=C(O)C1Nc2ccccc2C2C=CCC12 (stereo unspecified)	/	/	/	3.5µM*	6.3µM*	/
CN(CCOc1ccccc1)C(=O)c1ccc(OC2CCN(C(=O)C3CC3)CC2)cc1	-2%	8%	-13%	1%	1%	21%
Cn1c(SCC(=O)c2cc(Cl)c(Cl)s2)nnc1-c1ccco1	2%	?	-13%	16µM*	32µM*	20µM*
Cc1ccc(NC(=O)Cn2cc(C(=O)c3ccco3)c3ccccc32)cc1C	/	?	0%	-18%	-6%	?
COc1cc2cc(CNc3ccccc3)c(=O)n(CC(=O)Nc3cccc(Cl)c3C)c2cc1OC	/	?	?	22%	6%	9%
Cc1ccc(/C=C2\SC(=S)N(C(Cc3ccccc3)C(=O)O)C2=O)cc1 (stereo unspecified)	-2%	79µM*	17%	11%	-2%	89µM*
COc1cc2cc(CCCOC(=O)CCC(=O)O)oc(=O)c2cc1OC	8%	-7%	0%	1%	-7%	/
O=C(NCC(=O)N(c1ccccc1F)C(C(=O)NC1CCCC1)c1ccco1)c1ccco1 (stereo unspecified)	4%	3%	4%	10%	-13%	15%
O=C(O)C1(c2ccccc2)CCC(Nc2ccccc2)C1 (stereo unspecified)	15%	0%	16%	18%	4%	9%
O=C(Nc1ccc(NC(=O)c2cccc([N+](=O)[O-])c2)cc1)c1cccc([N+](=O)[O-])c1	6%	2%	6%	25%	-16%	2%
COC(=O)CCC/C=C1/SCC(NC(=O)c2ccccc2)C1=O (stereo unspecified)	21%	?	23%	45µM*	-14%	2%
NC(=O)C(=CNc1nc(-c2ccc(Cl)c(Cl)c2)cs1)C(N)=O	0.63µM*	/	/	/	/	1.4µM*
Cc1sc2nc(CN3CCCC3)nc(Cl)c2c1C	3%	0%	3%	129%	-7%	3%
Cc1cc(-c2ccccc2)c2c(=O)[nH][nH]c2n1	2%	-18%	11%	79µM*	-9%	0%
Cc1cc(/C=C2/C(=O)N(C)C(=S)N2C)c(C)n1C1CC1	4%	-9%	2%	10%	-1%	-7%
Cn1c(SCC(=O)c2ccccc2)nnc1-c1cccs1	-1%	-6%	-1%	-5%	3%	5%
COc1ccc(-c2cc(=O)c3c(O)cc(O[C@H]4OC(COC5OC(C)C(O)C(O)[C@H]5O)C(O)C(O)C4O)cc3o2)cc1O (stereo partly specified)	/	/	?	/	20µM*	/
C=CC[n+]1c(/C=C2\C=Cc3cc(C)ccc3N2CC)ccc2ccccc21	-2%	?	-11%	?	?	32µM*
COc1ccc(/C=C(\C#N)C(=O)NCCc2ccccc2)cc1OCc1ccccc1	-2%	-21%	1%	10%	2%	-3%
NS(=O)(=O)c1cc(Br)c2c(c1)S(=O)(=O)NCN2	/	-15%	1%	/	/	/
CCOc1c(OC(C)=O)ccc(/C=C/c2ccc3cccc(OC(C)=O)c3n2)c1[N+](=O)[O-]	-5%	-14%	5%	3%	-15%	2%
SMILES	APE1 inh	POLH inh	GLS inh	POLI inh	Pol kappa inh	Pol beta inh
Cc1c(NC(=O)c2cc(-c3ccc(Cl)c(Cl)c3)on2)c(=O)n(-c2ccccc2)n1C	3%	4%	16µM*!	8%	-6%	59%
Nc1cc(N)cc(N)c1	/	/	/	1.6µM*	?	/
CC1(C)c2ccccc2N2CC(=O)N(CC(N)=O)C21C (stereo unspecified)	?	?	7%	?	45µM*	45µM*
COc1ccc(C2=CC3=C(Br)C(=O)C(C)(O)C(=O)C3=CO2)cc1 (stereo unspecified)	0%	?	21%	?	?	40µM*
CC1(C)C(=O)Nc2ccccc2N1C(=O)COC(=O)c1cccnc1	-9%	?	0%	28µM*	-30%	/
Cc1ccc(NCc2ccccc2O)cc1	11%	-17%	-4%	-6%	-12%	19%
COC(=O)CN(n1cnnc1)S(=O)(=O)c1ccccc1Cl	-11%	-3%	-15%	6%	-7%	25%
Cn1cccc1Cc1nnc(SCC(=O)NCc2ccco2)n1CCc1ccccc1	?	-29%	6%	22µM*	?	?
Cn1c(=O)oc2cc(S(=O)(=O)Nc3ccc(O)cc3)ccc21	9%	-8%	0%	0%	5%	-1%
O=C(O)CN1C(=O)/C(=C\c2cccc(OCc3ccc(Cl)cc3)c2)SC1=S	11%	50µM*	16%	?	-31%	?
CC(=O)N1Cc2cc([N+](=O)[O-])ccc2Oc2ccccc21	-6%	-14%	4%	80%	-5%	29%
CCCCn1c(N)c(N(CC)C(=O)c2cccc(OCc3ccccc3)c2)c(=O)[nH]c1=O	32%	-21%	-2%	14%	2%	/
COc1cc(C(=O)Nc2c(C(=O)O)[nH]c3ccc(Br)cc23)cc(OC)c1OC	27%	-17%	-1%	-2%	7%	?
O=c1cc(O)c2c(=O)n(C3CCCCC3)c3ccccc3c2o1	?	?	1%	?	-23%	45µM*
Cc1cc(C)cc(NS(=O)(=O)c2ccc3[nH]cc(C(=O)NCCc4ccccc4)c(=O)c3c2)c1	/	-6%	3%	-1%	5%	2%
CC(=O)OCC1=C(C(=O)O)N2C(=O)C(NC(=O)CCn3nc(C)c(Cl)c3C)C2SC1 (stereo unspecified)	?	?	-1%	3%	-19%	-22%
FC(F)(F)c1cccc(CN2CCC(c3cc(-c4cccs4)n[nH]3)CC2)c1	-5%	-25%	0%	37%	-20%	-6%
CC(=O)N1CCN(C(=O)c2ccc(S(=O)(=O)Nc3ccccc3F)cc2)CC1	-18%	-12%	0%	-12%	-10%	/
C[C@H](CO)N1C[C@H](C)[C@@H](CN(C)C(=O)Nc2ccccc2)Oc2c(NS(=O)(=O)c3ccc(F)cc3)cccc2C1=O	-8%	-9%	4%	-8%	-9%	/
CC1(C)CC(=O)C2=C(C1)OC(N)=C(C#N)C2c1ccc[nH]1 (stereo unspecified)	2%	-15%	-5%	28µM*	79µM*	20µM*
CC1(N2CCOCC2)CC2(O)C(=[N+]1[O-])CCc1c2no[n+]1[O-] (stereo unspecified)	17%	18µM*	-15%	?	?	2%
